GFP signal change (wild-type ribosome), OD600 change and RFP signal change data for 31 compounds are collected here from PubChem BioAssay AID720706 (Broad Institute, 2013).

Several values for one entry are separate records, joined by “and”; a condition that tells them apart may be missing. Identical values can stand only once. The campaign covered roughly 350,000 compounds. About 5,500 (1.6%) were called active.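 Rule for the calls: active = significant combined selectivity score with lowered wild-type GFP, culture density cut under 30%, mutant RFP and density less affected; inactive = any of these conditions unmet.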 This excerpt belongs to a sample that is enriched for actives.

A short description of the assay: reduced GFP signal of wild-type E. coli, primary screen, bacterial rRNA inhibitor project, GFP/RFP fluorescence, OD600, single point (AID 720706). The following applies: E. coli WT GFP vs humanized-ribosome RFP mutants, 24 h; GFP signal change (wild-type ribosome): stronger effect = lower value, DMSO median 0, no signal -100; OD600 change: measured here: OD600 growth, DMSO median 0, no signal -100; RFP signal change: measured here: RFP humanized mutant strains, DMSO median 0, no signal -100, concentration not given here.
On to `CCNC(=O)[C@H]1[C@H](CO)[C@H]2Cn3c(cccc3=O)[C@H]2N1C(=O)C1CCCC1`, for which the GFP signal change (wild-type ribosome) was 4.25% (inactive), the OD600 change came out at -2.66% and the RFP signal change was -1.17%.

Take `CCOc1ccccc1Nc1ccc(C(=O)O)cc1[N+](=O)[O-]`: the GFP signal change (wild-type ribosome) was 1.23% (inactive), the OD600 change was -10.5% and the RFP signal change amounted to -0.853%.

Consider `CC1CCc2[nH]c3ccc(C(=O)N(C)CC(=O)Nc4cccc(F)c4)cc3c2C1` (stereo not drawn), for which the GFP signal change (wild-type ribosome) is -34% (inactive), the OD600 change came to -74.6% and the RFP signal change worked out at -1.58%.

As to `COc1ccc(C(=O)NC(=S)NC2CCCCC2)cc1`, the GFP signal change (wild-type ribosome) was -49.8% (inactive), the OD600 change is -73.1% and the RFP signal change turned out to be -12.9%.

As to `COc1cccc(NC(=O)N2[C@@H]3CNC[C@H]2C3c2ccc(-c3ccncc3)cc2)c1` (stereo partly drawn), the GFP signal change (wild-type ribosome) is 5.32% (inactive) and -0.155% (inactive); the OD600 change is 9.53% and -0.49%; the RFP signal change was 1.61% and -4.31%.

`Cc1ccc(C(=O)OCC(=O)NCc2cc(C)c(O)c(C)c2)cc1S(=O)(=O)N1CCCCC1`: the GFP signal change (wild-type ribosome) was -24.5% (active), the OD600 change was -17% and the RFP signal change was determined as -2.51%.

Consider `COc1ccc(C2CC(c3ccccc3)=NN2C(=O)CSc2nccc(=O)[nH]2)cc1` (stereo not drawn), for which the GFP signal change (wild-type ribosome) was 5.08% (inactive), the OD600 change turned out to be 8.39% and the RFP signal change was -0.959%.

For the compound `CC(C)(C)c1ccc(Oc2ccc(N)cc2)cc1`, the GFP signal change (wild-type ribosome) was -34% (active), the OD600 change is -27.1% and the RFP signal change is -4.06%.

Turning to `Cn1c(SCC(=O)Nc2nccs2)nnc1-c1cccnc1`, the GFP signal change (wild-type ribosome) is 11.6% (inactive), the OD600 change is 16.8% and the RFP signal change was -1.48%.

For `COc1ccc(-c2ccc3c(c2)C2CC3CCN2CCC#N)cc1` (stereo not drawn), the GFP signal change (wild-type ribosome) was -28.2% (active), the OD600 change was -19.1% and the RFP signal change is -3.22%.

Take `COc1ccc(S(=O)(=O)N(C)C[C@@H]2Oc3ccc(NC(=O)CCC(F)(F)F)cc3C(=O)N([C@@H](C)CO)C[C@@H]2C)cc1`: the GFP signal change (wild-type ribosome) was 2.48% (inactive), the OD600 change was 3.34% and the RFP signal change is -0.798%.

In the case of `Cc1noc(C)c1S(=O)(=O)Nc1ccc2c(c1)C(=O)N([C@@H](C)CO)C[C@@H](C)[C@H](CN(C)C(=O)NC(C)C)OCCCC[C@@H](C)O2`, the GFP signal change (wild-type ribosome) was 4.36% (inactive), the OD600 change was 7.55% and the RFP signal change was -2.26%.

Consider `C[C@H]1CN([C@@H](C)CO)C(=O)c2cc(C3=CCCC3)cnc2O[C@H]1CN(C)C(=O)Nc1ccc(F)cc1`, for which the GFP signal change (wild-type ribosome) was -0.884% (inactive), the OD600 change is 7.11% and the RFP signal change was -0.613%.

For the compound `Cc1n[nH]c(C)c1S(=O)(=O)N1CCCC(C(=O)Nc2ccc(Br)cc2)C1` (stereo not drawn), the GFP signal change (wild-type ribosome) is -18.5% (active), the OD600 change is -8.94% and the RFP signal change is 2.17%.

For the compound `Nc1nc(SCC(=O)NCCN2CCOCC2)nc2sc3c(c12)CCC3`, the GFP signal change (wild-type ribosome) was 4% (inactive), the OD600 change is 8.61% and the RFP signal change is -0.37%.

As to `C[C@H]1CCCCO[C@H](CN(C)CC2CCCCC2)[C@@H](C)CN([C@@H](C)CO)C(=O)c2cc(NS(=O)(=O)c3ccc(Cl)cc3)ccc2O1`, the GFP signal change (wild-type ribosome) is -56.3% (inactive), the OD600 change came out at -77.3% and the RFP signal change is -17.5%.

For the compound `CC(C)NC(=O)N(C)C[C@H]1Oc2c(cccc2N(C)C)C(=O)N(C)C[C@H]1C`, the GFP signal change (wild-type ribosome) is 3.79% (inactive), the OD600 change turned out to be 5.03% and the RFP signal change is -1.64%.

For the compound `COc1ccc(/C=C/C(=O)Nc2ccc(C34CC5CC(CC(O)(C5)C3)C4)cc2)cc1OC`, the GFP signal change (wild-type ribosome) was -3.43% (inactive), the OD600 change turned out to be -9.24% and the RFP signal change was 7.24%.

`C[C@@H]1CN([C@@H](C)CO)S(=O)(=O)c2ccc(C#C[C@@H](C)O)cc2O[C@@H]1CN(C)C(=O)Cc1ccccn1`: the GFP signal change (wild-type ribosome) is 3.39% (inactive), the OD600 change is 0.98% and the RFP signal change turned out to be -0.13%.

With `Cc1ccc(C(=O)N/C(=C\c2ccc(F)cc2)C(=O)NCCN2CCOCC2)cc1`, the GFP signal change (wild-type ribosome) is 8.39% (inactive), the OD600 change was 9.73% and the RFP signal change was -0.48%.

With `O=C(Nc1ccccc1F)N[C@H]1CC[C@@H](CCNS(=O)(=O)c2ccc(F)cc2)O[C@@H]1CO`, the GFP signal change (wild-type ribosome) is 0.53% (inactive), the OD600 change is -4.9% and the RFP signal change was 0.665%.

On to `COc1cccc(S(=O)(=O)N2[C@@H]3CNC[C@H]2C3c2ccc(-c3ccccc3OC)cc2)c1` (stereo partly drawn), for which the GFP signal change (wild-type ribosome) was -57.9% (inactive) and 6.81% (inactive); the OD600 change is -76.9% and 4.62%; the RFP signal change is -12.3% and 0.158%.

`COc1cccc(CNC(=O)C2CCCN(c3ncnc4c3nc3n4CCCCC3)C2)c1` (stereo not drawn): the GFP signal change (wild-type ribosome) was -0.749% (inactive), the OD600 change came to 3.87% and the RFP signal change is -0.866%.

Turning to `CC1(C)CN(CCc2ccccc2)C(=O)[C@H]1CC(=O)Nc1ccc(Br)cc1`, the GFP signal change (wild-type ribosome) was -6.21% (inactive), the OD600 change was 0.615% and the RFP signal change is -0.505%.

Take `COc1ccc(CN(C)C[C@@H]2Oc3ccc(NS(=O)(=O)c4cn(C)cn4)cc3C(=O)N([C@@H](C)CO)C[C@H]2C)cc1`: the GFP signal change (wild-type ribosome) was -0.89% (inactive), the OD600 change amounted to 10.2% and the RFP signal change came to -0.875%.

With `O=C(NCc1ccc2c(c1)OCO2)c1sccc1Br`, the GFP signal change (wild-type ribosome) was -28% (active), the OD600 change was -4.74% and the RFP signal change is 4.92%.

On to `N#Cc1cccc(C(=O)NCC2CCN(C(=O)C(=O)c3cc4ccccc4o3)CC2)c1`, for which the GFP signal change (wild-type ribosome) was -2.59% (inactive), the OD600 change was -1.64% and the RFP signal change was -0.945%.

For `O=S(=O)(NCCOc1cccc2cccnc12)c1ccc(F)cc1`, the GFP signal change (wild-type ribosome) was -21.1% (active), the OD600 change is -16% and the RFP signal change is 1.43%.

Turning to `Cc1ccc(-c2c[n+](CC(=O)Nc3ccccc3)c3n2CCC3)cc1`, the GFP signal change (wild-type ribosome) is -22.1% (active), the OD600 change was -5.22% and the RFP signal change was 8.16%.

Regarding `CC(C)(C)[S@](=O)N1Cc2cc(C(=O)N[C@@H]3CCN(Cc4ccccc4)C3)nc(-c3cccc(-c4ccncc4)c3)c2[C@@H]1CCO`, the GFP signal change (wild-type ribosome) was 1.13% (inactive), the OD600 change is 9.43% and the RFP signal change was -4.39%.

`Cc1ccc(S(=O)(=O)CCC(=O)OCc2ccccc2)cc1`: the GFP signal change (wild-type ribosome) was 0.84% (inactive), the OD600 change was 1.2% and the RFP signal change was 2.56%.
